# According to PubChem BioAssay:
# For some assays here: Entries with a potency or affinity are not part of this list. Calls of active or inactive are those of the source. Unless noted, no cut-off is given here; in the data, nearly all actives have IC50 up to about 0.91 µM.
# Biological target: Protein kinase 7 (PK7), Plasmodium falciparum 3D7 (PF3D7_0213400) (UniProt Q7YTF7)
# Assay: inhibition of Plasmodium PK7 catalytic activity – biochemical, TCAMS antimalarial set, Kinase-Glo luminescence (AID 1159587; call rule not given here)
# Details: recombinant PfPK7, Kinase-Glo ATP depletion luminescence
# Chain of Protein kinase 7 (PK7), Plasmodium falciparum 3D7 (PF3D7_0213400) (Q7YTF7 1-343): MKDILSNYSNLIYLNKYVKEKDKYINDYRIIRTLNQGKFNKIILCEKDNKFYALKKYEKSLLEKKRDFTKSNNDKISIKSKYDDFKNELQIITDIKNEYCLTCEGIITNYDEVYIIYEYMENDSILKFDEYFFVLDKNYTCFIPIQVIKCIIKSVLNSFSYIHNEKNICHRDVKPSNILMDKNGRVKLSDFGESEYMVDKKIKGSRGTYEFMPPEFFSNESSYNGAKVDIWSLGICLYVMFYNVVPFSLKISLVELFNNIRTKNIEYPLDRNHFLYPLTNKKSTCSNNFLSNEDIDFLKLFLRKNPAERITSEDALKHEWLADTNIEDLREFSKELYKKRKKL
row,Compound,outcome
1,CC(C)CCN1CCCN(Cc2cccc(NC(=O)c3cc4ccccc4s3)c2)CC1,inactive
2,CNCCNCc1ccc(-c2ccc(-c3nc4c(C)cccc4[nH]3)cc2)cc1,inactive
3,CS(=O)(=O)CCNCc1cccc(-c2cc3c(Nc4ccc5c(cnn5Cc5ccccc5)c4)ncnc3s2)c1,inactive
4,Cc1cc(N2CCCC2)nc(Nc2ccc(NC(=O)c3ccccc3)cc2)n1,inactive
5,CN1C[C@@H](c2ccccc2)c2cc(O)c(CN3CCCCC3)cc2C[C@H]1Cc1ccccc1,inactive
6,CN(Cc1cccc(C#N)c1)C1CCN(c2cc(NC(=O)c3ccc(F)cc3)ccn2)CC1,inactive
7,CCC1N=C(N)N=C(N)N1OCCCOc1c(Cl)cc(Cl)cc1Cl (stereo not given),inactive
8,O=c1c2c([nH]c3cc(Cl)ccc13)CCCC2,inactive
9,COc1cc(F)c2nccc([C@@H](O)CN3CCC(NCc4nc5c(F)cccc5[nH]4)CC3)c2c1,inactive
10,Cc1cc(NC(=O)Nc2ccc(I)c(OCCN(C)C)c2)ccc1Br,inactive
11,Cc1c(-c2cccc(NC(=O)C(C)(C)Oc3ccc(Cl)cc3)c2)nc2ncccn12,inactive
12,CCS(=O)(=O)c1ccc(-c2cnc3[nH]cc(-c4ccc(N)cc4)c3c2)cc1,inactive
13,COc1ccc(C)c(Nc2ccnc(Nc3ccc(-c4cnc[nH]4)cc3)n2)c1,inactive
14,Oc1ccc(CCNc2nc(NCCCOc3ccccc3-c3ccc(C(F)(F)F)cc3)nc(N3CCNCC3)n2)cc1,inactive
15,CCCn1c(=N)c(C(=O)NCCc2ccccc2)cc2c(=O)n3cccc(C)c3nc21,inactive
16,CN(C)c1ccc(-c2ccc(C(=O)NC3CCN(Cc4ccc(F)cc4)CC3)s2)cc1,inactive
17,CC(=O)N[C@@H]1c2cc(C(C)=O)ccc2OC(C)(C)[C@@H]1O,inactive
18,COc1cccc(-c2cnc(N)c(-c3nc4ccc(C(F)(F)F)cc4[nH]3)c2)c1,inactive
19,COc1ccc(CNC(=O)Nc2cc3cc(-c4ccc(CN5CCCC5)cc4)ccc3n3c(C)nnc23)cc1,inactive
20,O=C(Cc1cn(-c2ccccc2)nc1-c1ccc(Cl)cc1)Nc1nccs1,inactive
21,COc1cccc(CN(C(=O)Nc2ccccc2F)[C@H]2C[C@H]3C(=O)Nc4cc(F)ccc4C(=O)N3C2)c1,inactive
22,Cc1cc(NN=Cc2ccc([N+](=O)[O-])cc2)c2ccc(F)cc2n1,inactive
23,N#Cc1cccc(-c2cccc(C(=O)NC3CCC(CCN4CCc5ccc(C#N)cc5CC4)CC3)c2)c1 (stereo not given),inactive
24,Cc1cc(NC(=O)Nc2ccc3nccc(N4CCN(C)CC4)c3c2)ccc1Br,inactive
25,O[C@@H](c1ccccc1)[C@@H]1CN(CCc2ccccc2)CC[C@@]1(O)c1ccccc1,inactive

# Biological target: Calcium-dependent protein kinase 4 (Plasmodium falciparum (isolate 3D7)) (UniProt Q8IBS5)
# Sequence (Q8IBS5 whole entry, looked up): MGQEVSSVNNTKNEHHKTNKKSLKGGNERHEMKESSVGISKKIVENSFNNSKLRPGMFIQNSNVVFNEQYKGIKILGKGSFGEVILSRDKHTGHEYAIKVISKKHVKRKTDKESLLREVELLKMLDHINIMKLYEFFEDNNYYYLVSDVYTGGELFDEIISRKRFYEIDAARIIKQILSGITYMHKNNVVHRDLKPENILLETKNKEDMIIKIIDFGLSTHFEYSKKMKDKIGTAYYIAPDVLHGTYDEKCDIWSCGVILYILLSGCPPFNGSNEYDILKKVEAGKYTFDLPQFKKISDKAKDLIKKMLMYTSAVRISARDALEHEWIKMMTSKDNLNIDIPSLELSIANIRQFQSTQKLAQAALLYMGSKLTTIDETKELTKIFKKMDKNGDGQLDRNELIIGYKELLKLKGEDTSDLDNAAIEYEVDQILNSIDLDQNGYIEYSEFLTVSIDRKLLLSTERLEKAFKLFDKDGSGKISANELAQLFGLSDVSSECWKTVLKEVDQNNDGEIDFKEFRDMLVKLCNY
# Assay: PfCDPK4 kinase inhibitors, biochemical, TCAMS library (AID 1159588)
# Details: recombinant PfCDPK4, Kinase-Glo ATP depletion luminescence
row,Compound,outcome
1,COc1cc2nc(NCc3cccc(CNC(=O)c4ccc(-c5ccc(C(C)=O)cc5)cc4)c3)nc(N)c2cc1OC,inactive
2,COc1ccc(CCN(C)CCCOc2ccc(NC(=O)COc3cccc4sc5ccccc5c(=O)c34)cc2)cc1OC,inactive
3,O=S(=O)(c1ccc(OCc2ccc(Cl)cc2)cc1)c1cc2c(cc1O)CCN(C1CCC1)CC2,inactive
4,O=C(Nc1ccccc1)Nc1cccc(-c2nn3c(OCC4CCCCN4)cccc3c2-c2ccncc2)c1 (stereo not given),inactive
5,Cc1nnsc1C(=O)Nc1cccc(-c2cccc(-c3nc4ccc(F)cc4[nH]3)c2)c1,inactive
6,CN(CCCNCc1cccc2ccccc12)CCCNCc1cccc2ccccc12,inactive
7,C[C@@H](Nc1nc(NCc2ccccc2)c2sccc2n1)c1ccccc1,inactive
8,CN(C)CCCOc1ccccc1CN1CC[C@H](NC(=O)c2ccc(Cl)c(Cl)c2)C1,inactive
9,COc1ccc(-c2cccc(NC(=O)c3cccc(C#N)c3)c2)cc1CN1CCNCC1,inactive
10,Cc1nc2c(Nc3nc(-c4ccncc4)cs3)ncnc2n1-c1ccccc1Cl,inactive
11,Fc1ccc(Nc2ccnc3cc(-c4ccc(CN5CCOCC5)o4)ccc23)c(Cl)c1,inactive
12,O=C(/C=C/c1ccc(Cl)c(Cl)c1)NCCCCCN1CCC(NC(=O)Nc2ccc([N+](=O)[O-])cc2)CC1,inactive
13,CO/C(=C\C=C\c1cc2cc(Cl)c(Cl)cc2[nH]1)C(=O)NC1CCN(CCCc2ccccc2)CC1,inactive
14,COc1ccc2cc(CNCCCCCCNCc3ccc4cc(OC)ccc4c3)ccc2c1,inactive
15,O=C(/C=C/c1cccc(C(F)(F)F)c1)NCCCCCN1CCC(c2c[nH]c3ccccc23)CC1,inactive
16,CC(C)CCN1CCCN(Cc2cccc(NC(=O)c3cc4ccccc4s3)c2)CC1,inactive
17,CNCCNCc1ccc(-c2ccc(-c3nc4c(C)cccc4[nH]3)cc2)cc1,inactive
18,CS(=O)(=O)CCNCc1cccc(-c2cc3c(Nc4ccc5c(cnn5Cc5ccccc5)c4)ncnc3s2)c1,inactive
19,Cc1cc(N2CCCC2)nc(Nc2ccc(NC(=O)c3ccccc3)cc2)n1,inactive
20,CN1C[C@@H](c2ccccc2)c2cc(O)c(CN3CCCCC3)cc2C[C@H]1Cc1ccccc1,inactive

row,Compound,outcome
1,CN(Cc1cccc(C#N)c1)C1CCN(c2cc(NC(=O)c3ccc(F)cc3)ccn2)CC1,inactive
2,CCC1N=C(N)N=C(N)N1OCCCOc1c(Cl)cc(Cl)cc1Cl (stereo not given),inactive
3,O=c1c2c([nH]c3cc(Cl)ccc13)CCCC2,inactive
4,COc1cc(F)c2nccc([C@@H](O)CN3CCC(NCc4nc5c(F)cccc5[nH]4)CC3)c2c1,inactive
5,Cc1cc(NC(=O)Nc2ccc(I)c(OCCN(C)C)c2)ccc1Br,inactive
6,Cc1c(-c2cccc(NC(=O)C(C)(C)Oc3ccc(Cl)cc3)c2)nc2ncccn12,inactive
7,CCS(=O)(=O)c1ccc(-c2cnc3[nH]cc(-c4ccc(N)cc4)c3c2)cc1,inactive
8,COc1ccc(C)c(Nc2ccnc(Nc3ccc(-c4cnc[nH]4)cc3)n2)c1,inactive
9,Oc1ccc(CCNc2nc(NCCCOc3ccccc3-c3ccc(C(F)(F)F)cc3)nc(N3CCNCC3)n2)cc1,inactive
10,CCCn1c(=N)c(C(=O)NCCc2ccccc2)cc2c(=O)n3cccc(C)c3nc21,inactive
11,CN(C)c1ccc(-c2ccc(C(=O)NC3CCN(Cc4ccc(F)cc4)CC3)s2)cc1,inactive
12,CC(=O)N[C@@H]1c2cc(C(C)=O)ccc2OC(C)(C)[C@@H]1O,inactive
13,COc1cccc(-c2cnc(N)c(-c3nc4ccc(C(F)(F)F)cc4[nH]3)c2)c1,inactive
14,COc1ccc(CNC(=O)Nc2cc3cc(-c4ccc(CN5CCCC5)cc4)ccc3n3c(C)nnc23)cc1,inactive
15,O=C(Cc1cn(-c2ccccc2)nc1-c1ccc(Cl)cc1)Nc1nccs1,inactive
16,COc1cccc(CN(C(=O)Nc2ccccc2F)[C@H]2C[C@H]3C(=O)Nc4cc(F)ccc4C(=O)N3C2)c1,inactive
17,Cc1cc(NN=Cc2ccc([N+](=O)[O-])cc2)c2ccc(F)cc2n1,inactive
18,N#Cc1cccc(-c2cccc(C(=O)NC3CCC(CCN4CCc5ccc(C#N)cc5CC4)CC3)c2)c1 (stereo not given),inactive
19,Cc1cc(NC(=O)Nc2ccc3nccc(N4CCN(C)CC4)c3c2)ccc1Br,inactive
20,O[C@@H](c1ccccc1)[C@@H]1CN(CCc2ccccc2)CC[C@@]1(O)c1ccccc1,inactive
